# tim23-1 inh: growth inhibitors of tim23-1 mutant yeast; 1.3% of 330,000 active; inhibition, % at 20 µM; AID 463212; S. cerevisiae tim23-1 growth, BacTiter-Glo luminescence, 24 h;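 active = growth inhibition of the mutant yeast at or above 50%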;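 note: temperature-sensitive mutant grown at 25 °C; plate controls were DMSO-treated mutant yeast for no effect and medium wells lacking yeast for full effect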
# tim10-1 inh: growth inhibitors of tim10-1 mutant yeast; S. cerevisiae tim10-1 ts strain growth, BacTiter-Glo, 24 h; inhibition, % at 20 µM; 2.2% of 330,000 active; AID 463190;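 active = inhibition of at least 40%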;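 note: mutant grown at 25 °C; 0% = DMSO wells with yeast and 100% = wells holding no yeast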
# SKKanGAS inh: SKKanGAS growth inhibition; S. pyogenes SKKanGAS, kanamycin growth, BacTiter-Glo, 6 h; inhibition, % at 7.5 µM; 1.3% of 300,000 active; AID 1662;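 active = mean replicate score, as percent of positive control median, at least 50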;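 note: strain carries kanamycin resistance gene driven by streptokinase promoter and grows in 40 µg/ml kanamycin; loss of luminescence reflects streptokinase promoter inhibition or plain growth inhibition; 0% = median of DMSO wells and 100% = positive control at its reference dose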
# TIM10 inh: growth inhibitors of TIM10 yeast strain. S. cerevisiae TIM10 strain growth, BacTiter-Glo luminescence, 24 h. 1.4% of 330,000 active. inhibition, % at 10 µM;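 active = inhibition of 40% or more at the single tested concentration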;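 note: wild-type TIM10 isogenic control strain grown at permissive 25 °C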
# PfHsp90 set2: reduces growth (ATP signal) of yeast expressing P. falciparum Hsp90. AID 504621. 0.32% of 310,000 active. S. cerevisiae expressing PfHsp90, BacTiter-Glo ATP, 48 h; yeast lacking PDR1 and PDR3 efflux regulators. inhibition, % at 9.4 µM;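 active = every replicate shows inhibition above about 80%, whatever the replicate mean, limit read from the data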;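 note: 0% = DMSO neutral controls and 100% = 20 µM radicicol positive controls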
# NALP1 inh: NALP1 inhibition; S. cerevisiae NALP1/ASC/caspase-1 growth, X-gal OD620, 72 h; inhibition, % at 10 µM; 0.61% of 280,000 active; in the data active = inhibition mostly above about 24%, no sharp cut-off; inactive = mostly below about 32%
# * hit, by the source's call; · = no result shown. Most compounds without a hit are left out; they make up all but 4.8% or so of the library.
SMILES,tim23-1 inh,tim10-1 inh,SKKanGAS inh,TIM10 inh,PfHsp90 set2,NALP1 inh
CC1(C)N=C(SCC(=O)Nc2ccc(Cl)cc2Cl)C(c2ccccc2)=N1,20,22,3,12,99*,1
COc1ccc(CC(=O)NC(=S)Nc2cccc(CO)c2)cc1,24,13,3,12,·,·
CCOc1ccccc1NC(=O)c1ccc(S(=O)(=O)N(C)C)cc1,14,7,-18,-7,-22,41*
CCc1cccc(NC(=O)c2ccc(NS(=O)(=O)c3c(C)noc3C)cc2)c1,12,4,5,-2,3,5
N#C/C(C(N)=O)=C1/SC=C(c2ccccc2)N1c1ccccc1,0,2,-1,-8,·,37*
O=C(/C=C/c1cccs1)NC(=S)Nc1ccccc1,-11,29,5,30,·,5
CC(C)(C)c1cc(C(=O)NCCN2CCCC2)cc(C(C)(C)C)c1,-4,3,-11,15,17,108*
CCOC(=O)N/N=C(\C)c1ccccc1OC(F)F,8,7,-4,-1,-15,19
CC1(C)c2ccccc2-n2c1cc1oc(=O)cc(O)c1c2=O,35,-18,96*,33,31,·
O=c1oc2ccccc2c(O)c1/C=N/c1ccccn1,0,3,13,-4,-9,-19
C[N+]1(CCCOC(=O)C2(c3ccccc3)CCCC2)CCOCC1,-6,-9,4,-4,26,28
COc1ccc(CC2S/C(=C(\C#N)C(=O)NCc3ccco3)N(c3ccc(C)cc3)C2=O)cc1 (stereo not drawn),7,10,1,10,-2,11
O=C(N/N=C(\c1ccccc1)c1ccccn1)c1ccccc1Cl,35,29,66*,0,·,7
O=C(Cn1sc2ccccc2c1=O)NC12CC3CC(CC(C3)C1)C2,19,33,89*,26,·,-2
O=C(COc1ccc2ccccc2c1)Nc1cccc(C(=O)Nc2ccccc2C(=O)O)c1,16,-14,55*,6,25,9
Cc1cccc2sc(NNC(=O)c3cc(-c4cccs4)nc4ccccc34)nc12,32,36,88*,-29,-98,31
O=C(Nc1ccc(N2CCCC(O)C2)cc1)c1snc2c(=O)[nH]cnc12 (stereo not drawn),-7,1,30,-6,20,10
CCOC(=O)CN1CCC(c2cc(-c3ccc(Cl)cc3)n[nH]2)CC1,19,19,4,-9,27,15
Cc1cc(OCC(=O)Nc2ccc(Br)cc2)cc2c1C(=O)CC(C)(C)O2,13,32,6,3,·,6
Fc1ccc(CO/N=C/C2=C(Cl)c3ccccc3CC2)cc1,18,0,79*,2,-6,20
O=C(Nc1ccon1)c1ccc(S(=O)(=O)N2CCOCC2)cc1,14,5,2,-1,-1,-8
COc1cc(/C=C2\SC(=Nc3cccnc3)NC2=O)cc(OC)c1OC,3,8,50*,-13,·,6
O=C1N/C(=N\N=C\c2cccnc2)SC1Cc1ccc(SC(F)F)cc1 (stereo not drawn),14,23,93*,26,18,50
O=C1C=CC(=O)N1c1ccc2ccccc2c1,·,·,·,·,116*,·
CC(C)(C)NC(=O)CN(C(=O)CS(=O)CC(=O)Nc1ccc(F)cc1)c1cccc(F)c1 (stereo not drawn),3,6,-5,-5,-29,0
O=[N+]([O-])c1ccc(O)c(/C=N/Nc2ccccn2)c1,·,·,-3,·,111*,12
Cc1cc(NC(=O)CN2C(=O)c3ccccc3C2=O)no1,3,7,50*,10,5,9
CC(OC(=O)CNS(=O)(=O)c1ccc2ccccc2c1)C(=O)N(C)c1ccccc1 (stereo not drawn),24,21,-7,16,0,9

# Compound activity as filed in PubChem.
